The nature of assay [1]: cAMP Responsive Elements (CRE) small molecule antagonists, cell-based qHTS assay: qHTS cell viability counter screen (AID 2060913). Also: nearly all actives have a fitted effect of over 40% in size. The gist of the method: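 HEK293T CRE-bla, 2,000 cells/well, 18 h preincubation; cpd in DMSO + NKH477 0.25 uM final, 3 h 37 C/5% CO2; LiveBLAzer 2 h RT, then CellTiter-Glo 30 min RT, luminescence.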
(Quantitative high-throughput screening tests each substance at several concentrations.)

The nature of assay [2]: cAMP Responsive Elements (CRE) small molecule agonists, cell-based qHTS assay: qHTS cell viability counter screen (AID 2060914). Also: nearly all actives have a fitted effect of over 50% in size. The gist of the method: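 In the same wells as the reporter read, viability of CRE-bla HEK 293T cells was quantified by CellTiter-Glo luminescence after a 3 h compound exposure.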

Results filed as inconclusive are left out. A number with no mark means an inactive call. The source made the active and inactive calls. Calls follow the shape of the dose curve; as a rule, active = well fitted cell-killing curve with a large enough effect in the repeat runs; inconclusive = weak or mixed curves, or effect the other way; inactive = flat fitted curve, though single readings scatter.
% is scaled to controls: 0 for no effect and ±100 for the full control effect.

For the compound `CCCC(CCC)(C(=O)OCC)C(=O)OCC`, the Potency entry in assay [1] and in assay [2] was “inactive” in each case.

Take `O=C1c2ccccc2C(=O)C1c1ccc(Br)cc1`: the Potency result in assay [1] and in assay [2] was “inactive” throughout.

Take `CC/C=C\C/C=C\C/C=C\CCCCCCCC(=O)OC`: the Potency entry in assay [1] and in assay [2] was “inactive” each time.

With `CC1(C)OC(=O)Nc2ccc(Br)cc21`, the Potency result in assay [1] and in assay [2] was “inactive” each time.

Regarding `O=C(c1ccccc1)c1ccc2n1CCC2C(=O)O` (stereo not drawn), the Potency entry in assay [1] and in assay [2] was “inactive” throughout.

`CC(=O)N(c1onc(C)c1C)S(=O)(=O)c1ccc(N)cc1`: the Potency entry in assay [1] and in assay [2] was “inactive” throughout.

For the compound `COc1cc2nc(N3CCN(C(=O)C4CCCO4)CC3)nc(N)c2cc1OC` (stereo not drawn), the Potency result in assay [1] and in assay [2] was “inactive” throughout.

As for `CSc1ccc(C(=O)c2[nH]c(=O)[nH]c2C)cc1`, the Potency entry in assay [1] and in assay [2] was “inactive” each time.

As for `CC(=O)/C=C/C1C(C)=CCCC1(C)C` (stereo not drawn), the Potency entry in assay [1] and in assay [2] was “inactive” each time.

For `C=C(C)c1cccc(C(=C)C)c1`, the Potency result in assay [1] and in assay [2] was “inactive” in each case.

In the case of `FB(F)F`, the Potency entry in assay [1] and in assay [2] was “inactive” throughout.

In the case of `Nc1ccccc1O`, the Potency result in assay [1] and in assay [2] was “inactive” each time.

As to `O=C(OCC(O)CO)c1ccccc1Nc1ccnc2c(C(F)(F)F)cccc12` (stereo not drawn), the Potency entry in assay [1] and in assay [2] was “inactive” throughout.

As for `COc1ccc(-c2coc3cc(O)cc(O)c3c2=O)cc1`, the Potency result in assay [1] and in assay [2] was “inactive” throughout.

In the case of `COc1ccc(NC(C)=O)cc1N`, the Potency entry in assay [1] and in assay [2] was “inactive” throughout.

For the compound `O=C(O)CN(CCCN(CC(=O)O)CC(=O)O)CC(=O)O`, in assay [1], the viability change, negative = cytotoxic was 0.188% [at 18.9 µM]. Moreover, in assay [2], the activity change, negative = cytotoxicity is -8.11% [at 18.9 µM].

Regarding `CC(=O)[O][Al]`, the Potency entry in assay [1] and in assay [2] was “inactive” each time.

`CC1CC(=O)CC(C)(C)C1` (stereo not drawn): the Potency entry in assay [1] and in assay [2] was “inactive” throughout.

Consider `CN(CCOc1ccc(NS(C)(=O)=O)cc1)CCc1ccc(NS(C)(=O)=O)cc1`, for which the Potency result in assay [1] and in assay [2] was “inactive” each time.

The values above are taken from PubChem BioAssay (Tox21).
